Results filed as inconclusive are left out. Activity calls are given as the source filed them. Calls follow the shape of the dose curve; as a rule, active = well fitted curve in the direction sought with a large enough effect; inconclusive = small, poorly fitted or top-dose-only effect, or another doubt; inactive = no such curve, though single readings can be large; an effect the other way counts as inactive or inconclusive.
What was measured:
[1] = target: Rap guanine nucleotide exchange factor 3 (Homo sapiens) (UniProt O95398); assay: Confirmatory qHTS for agonist of cAMP-regulated guanine nucleotide exchange factor 3 (EPAC1) (AID 1645881); conditions: EPAC1 Rap1B BODIPY-GDP exchange fluorescence; series mostly up to 154 µM;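 also: EPAC1 catalysed release of BODIPY-GDP from Rap1B seen as fluorescence loss; 100% = effect of cAMP agonist control; nearly all actives have a fitted effect of over 75% in size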
[2] = target: Rap guanine nucleotide exchange factor 4 (Homo sapiens) (UniProt Q8WZA2); assay: Confirmatory qHTS for agonist of cAMP-regulated guanine nucleotide exchange factor 4 (EPAC2) (AID 1645884); conditions: EPAC2 GEF activity, Rap1B-BODIPY-GDP fluorescence; series mostly up to 154 µM;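 also: nucleotide exchange releases bodipy-GDP from Rap1 and this lowers its fluorescence; % is scaled to controls: 0 for no effect and ±100 for the full control effect; nearly all actives have a fitted effect of over 65% in size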
[3] = target: Rap guanine nucleotide exchange factor 4 (Homo sapiens) (UniProt Q8WZA2); assay: Confirmatory qHTS for antagonist of cAMP-regulated guanine nucleotide exchange factor 4 (EPAC2) (AID 1645885); conditions: EPAC2 Rap1B-BODIPY-GDP exchange fluorescence, biochemical; series mostly up to 12.7 µM; also: % is scaled to controls: 0 for no effect and ±100 for the full control effect; nearly all actives have a fitted effect of over 25% in size
[4] = target: Rap guanine nucleotide exchange factor 3 (Homo sapiens) (UniProt O95398); assay: Counterscreen qHTS for antagonist of cAMP-regulated guanine nucleotide exchange factor 3 (EPAC1) (AID 1645888); conditions: Rap1B-BODIPY-GDP nucleotide exchange, fluorescence; series mostly up to 154 µM;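 also: fluorescence loss as bound BODIPY-GDP is released from Rap1B; % of control where 0% means no effect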
In short: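 Measured: fluorescence of BODIPY-GDP bound to Rap1B, which falls as exchange proceeds. Conditions include 50 uM competing GDP, 5 and 30 min reads, and a later cAMP challenge for antagonist detection.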

Sequence of Rap guanine nucleotide exchange factor 3 (Homo sapiens) (O95398 whole entry, looked up): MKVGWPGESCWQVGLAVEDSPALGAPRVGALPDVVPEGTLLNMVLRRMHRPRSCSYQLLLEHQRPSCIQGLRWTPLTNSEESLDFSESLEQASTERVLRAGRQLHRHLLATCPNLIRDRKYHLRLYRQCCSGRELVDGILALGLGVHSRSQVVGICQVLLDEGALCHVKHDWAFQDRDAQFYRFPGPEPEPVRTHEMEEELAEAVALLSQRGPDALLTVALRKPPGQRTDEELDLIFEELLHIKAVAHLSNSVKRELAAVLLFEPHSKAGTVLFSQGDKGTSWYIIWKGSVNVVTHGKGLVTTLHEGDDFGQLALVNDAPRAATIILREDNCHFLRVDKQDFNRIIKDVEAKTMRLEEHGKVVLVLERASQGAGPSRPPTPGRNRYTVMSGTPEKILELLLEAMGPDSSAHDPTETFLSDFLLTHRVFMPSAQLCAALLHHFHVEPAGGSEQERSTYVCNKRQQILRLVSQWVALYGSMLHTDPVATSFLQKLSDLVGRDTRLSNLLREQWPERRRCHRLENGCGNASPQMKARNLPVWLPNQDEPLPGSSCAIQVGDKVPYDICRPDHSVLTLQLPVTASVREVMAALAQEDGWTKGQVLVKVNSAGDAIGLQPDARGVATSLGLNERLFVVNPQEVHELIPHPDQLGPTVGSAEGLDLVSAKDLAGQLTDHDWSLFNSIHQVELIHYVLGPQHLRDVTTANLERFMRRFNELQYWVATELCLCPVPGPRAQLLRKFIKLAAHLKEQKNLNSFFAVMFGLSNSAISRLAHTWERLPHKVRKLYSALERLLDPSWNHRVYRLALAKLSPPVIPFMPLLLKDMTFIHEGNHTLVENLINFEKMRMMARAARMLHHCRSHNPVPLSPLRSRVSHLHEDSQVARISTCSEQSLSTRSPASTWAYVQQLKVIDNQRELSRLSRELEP
Sequence of Rap guanine nucleotide exchange factor 4 (Homo sapiens) (Q8WZA2 whole entry, looked up): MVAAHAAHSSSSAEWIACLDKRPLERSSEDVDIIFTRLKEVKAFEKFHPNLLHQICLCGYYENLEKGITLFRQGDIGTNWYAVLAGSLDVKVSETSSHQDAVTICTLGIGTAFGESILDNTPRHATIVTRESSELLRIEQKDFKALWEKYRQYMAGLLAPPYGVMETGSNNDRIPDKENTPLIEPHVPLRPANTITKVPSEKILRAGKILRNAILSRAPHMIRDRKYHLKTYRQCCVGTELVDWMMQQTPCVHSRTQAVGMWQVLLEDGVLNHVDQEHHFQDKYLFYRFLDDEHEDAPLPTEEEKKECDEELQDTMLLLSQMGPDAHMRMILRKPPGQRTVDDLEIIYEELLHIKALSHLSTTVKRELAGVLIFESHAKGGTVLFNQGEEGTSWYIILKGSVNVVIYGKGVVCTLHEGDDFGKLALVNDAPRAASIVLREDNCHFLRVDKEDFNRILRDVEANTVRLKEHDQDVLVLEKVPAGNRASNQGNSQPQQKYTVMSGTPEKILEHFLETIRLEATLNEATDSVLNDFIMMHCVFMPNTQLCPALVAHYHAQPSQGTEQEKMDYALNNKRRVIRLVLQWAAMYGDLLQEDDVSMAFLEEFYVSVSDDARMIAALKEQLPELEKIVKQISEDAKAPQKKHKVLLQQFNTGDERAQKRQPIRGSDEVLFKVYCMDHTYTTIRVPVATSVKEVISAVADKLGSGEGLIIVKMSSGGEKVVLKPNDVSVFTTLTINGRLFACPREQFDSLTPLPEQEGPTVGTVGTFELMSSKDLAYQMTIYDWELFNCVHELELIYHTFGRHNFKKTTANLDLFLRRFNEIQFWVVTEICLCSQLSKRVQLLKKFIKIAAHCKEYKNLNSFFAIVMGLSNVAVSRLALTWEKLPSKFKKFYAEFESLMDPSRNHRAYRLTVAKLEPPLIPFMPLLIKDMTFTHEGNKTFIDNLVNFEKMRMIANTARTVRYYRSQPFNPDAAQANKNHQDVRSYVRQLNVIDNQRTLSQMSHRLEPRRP

O=C1N(Cc2ccccc2)c2ccccc2C1(O)c1c[nH]c2ccccc12 (configuration not stated)
inactive: Potency [1] | Potency [2] | Potency [3] | Potency [4]

CCCC1=C(C(=O)OCC)C(c2ccco2)C(C#N)=C(N)O1 (configuration not stated)
inactive: Potency [1] | activation [2] 2.29% [at 17.1 µM, percent relative to cAMP agonist control] | Potency [3] | activity change, negative = inhibition [4] -11% [at 30.8 µM]

C#Cc1ccc([C@@H]2C=C(C(=O)OCC=C)O[C@H](OCc3ccc(CO)cc3)C2)cc1
inactive: Potency [1] | activation [2] -0.524% [at 17.1 µM, percent relative to cAMP agonist control] | Potency [3] | activity change, negative = inhibition [4] -8.75% [at 30.8 µM]

COc1ccc(CCNC(=O)CS(=O)(=O)Cc2nc(-c3ccc(C)cc3)oc2C)cc1OC
inactive: Potency [1] | activation [2] 2.98% [at 17.1 µM, percent relative to cAMP agonist control] | Potency [3] | activity change, negative = inhibition [4] -2.91% [at 30.8 µM]

CC(CNC(=O)c1sc2ncccc2c1-n1cccc1)c1ccccc1 (configuration not stated)
inactive: Potency [1] | Potency [2] | Potency [3] | Potency [4]

C=C(C)COc1ccc(-c2[nH]ncc2-c2ccccc2OC)c(O)c1
inactive: Potency [1] | activation [2] 16.3% [at 17.1 µM, percent relative to cAMP agonist control] | Potency [3] | activity change, negative = inhibition [4] 6.08% [at 30.8 µM]

COc1cc(-c2cc(OC)c3c(C)oc(C)c3c(=O)c2)ccc1OC(=O)c1ccc(C)cc1
inactive: Potency [1] | Potency [2] | Potency [3] | Potency [4]

CC(C)(C)C1CCc2c(sc3nc(SCC(=O)O)nc(N)c23)C1 (configuration not stated)
inactive: Potency [1] | activation [2] 8.5% [at 17.1 µM, percent relative to cAMP agonist control] | Potency [3] | activity change, negative = inhibition [4] -1.53% [at 30.8 µM]

C=CCOC(=O)C1=C(C)NC(C)=C(C(=O)OCC=C)C1c1ccco1
inactive: Potency [1] | activation [2] 7.19% [at 17.1 µM, percent relative to cAMP agonist control] | Potency [3] | activity change, negative = inhibition [4] -5.56% [at 30.8 µM]

O=C1C=C(Nc2cccc3cccnc23)c2ccccc2C1=O
inactive: Potency [1] | Potency [2] | Potency [3] | Potency [4]

CCOc1cc(CNc2ccc(O)cc2)cc(Cl)c1OCc1ccccc1
inactive: Potency [1] | Potency [2] | Potency [3] | Potency [4]

C=CCc1ccccc1OCCSc1nc(-c2ccccc2F)nc2cc(=O)[nH]n12
inactive: Potency [1] | Potency [2] | Potency [3] | Potency [4]

COc1cc2c(cc1OC)C(COc1cc(C)cc(C)c1)N(C(C)=O)CC2 (configuration not stated)
inactive: Potency [1] | activation [2] -1.36% [at 17.1 µM, percent relative to cAMP agonist control] | Potency [3] | activity change, negative = inhibition [4] -10.1% [at 30.8 µM]
